Inconclusive results are not listed. Unmarked numbers belong to inactive results. The source made the active and inactive calls. Calls follow the shape of the dose curve; as a rule, active = well fitted inhibition curve with a large enough effect in the repeat runs; inconclusive = weak or mixed curves, or effect the other way; inactive = no such curve, though single readings can be large or run the other way.
% is scaled to controls: 0 for no effect and ±100 for the full control effect.

The nature of the test: qHTS assay to identify small molecule antagonists of the retinoic acid receptor (RAR) signaling pathway (AID 1159552; also: nearly all actives have a fitted effect of over 50% in size). Particulars: C3RL4 RARE luciferase reporter, retinol-stimulated, 6 h; series mostly up to 92.4 µM. The source says: National Center for Advancing Translational Sciences [NCATS]
NIH Chemical Genomics Center [NCGC]
U.S. Environmental Protection Agency [EPA]
National Institutes of Environmental Health Sciences [NIEHS]
National Toxicology Program [NTP]
U.S. Food and Drug Administration [FDA]
All-trans Retinoic acid (atRA) is the potent natural metabolite of retinol and plays an important role in normal embryonic development and maintenance of cellular phenotype in adult animals. atRA is the activating ligand for the retinoic acid receptors (RARs) which form heterodimers with retinoid X receptors (RXRs) on the retinoic acid response element (RARE). Through activation of the RAR/RXRs nuclear receptors, atRA regulates the transcription of a large number of protein-coding genes and regulatory RNAs. Intracellular levels of atRA are controlled by the retinol signaling pathway (RSP) that regulates the biosynthesis and catabolism of atRA to maintain physiological levels. Chemicals that interfere with the RSP can cause abnormal intracellular levels of atRA and therefore are potential developmental toxicants. To assess compounds for the potential adverse effect on embryonic development through interfering with retinol signaling, a cell-based RARE luciferase reporter gene assay was used. C3RL4 cell line (OARSA/CFSAN/FDA, Laurel, MD) was used to screen Tox21 10K compound library for identifying inhibitors of the RSP.
Tox21 Assay Protocol Summary:
C3RL4 cells were seeded at 1,000/well in 4 uL of assay medium into white solid 1,536-well tissue culture plates (Greiner Bio-One North America Inc. Monroe, NC) using a Multidrop Combi (Thermo Scientific, Waltham, MA) dispenser. After incubation at 37 C and 5% CO2 for an overnight, 23 nL of compounds dissolved in DMSO, positive control or DMSO only were transferred by a Pintool station (Kalypsys, San Diego, CA). One ul of 1 uM (final concentration) of Retinol was added right after the compound addition by using a Flying Reagent Dispenser (FRD) (Aurora Discovery, San Diego, CA). After 6 hr incubation at 37 C and 5% CO2, 5 uL of Amplite Luciferase reagent (AAT Bioquest Inc. Sunnyvale, CA) was added to each assay plate using an FRD. Luminescence was quantified on a ViewLux plate reader (PerkinElmer, Waltham, MA) after 30 min incubation at room temperature.
A general note: Quantitative high-throughput screening tests each substance at several concentrations.
Turning to `CCCCCCCCC1CCC(=O)O1` (stereo not given), the call was inactive. On the same count and under the same terms, for `CC(C)c1ccc2cc(C(C)C)ccc2c1` the value was “inactive”; for `O=C(OCC1(COC(=O)c2cccnc2)CCCC(COC(=O)c2cccnc2)(COC(=O)c2cccnc2)C1O)c1cccnc1`, “inactive”; for `O=C(OCC(COC(=O)c1cccnc1)(COC(=O)c1cccnc1)COC(=O)c1cccnc1)c1cccnc1`, “inactive”.

With `CCCCCCCCCCl`, the result was inactive. As for `OC[C@H](Cc1cccc(O)c1)[C@H](CO)Cc1cccc(O)c1`, the compound was classed as inactive. Same read-out and setting: for `CC(=O)Nc1cccc(C)c1` the value was “inactive”; for `Cc1[nH]cnc1-c1ccc(Cl)cc1`, “inactive”; for `CC(N)C(=O)OC(C)(C)Cc1ccc(Cl)cc1` (stereo not given), “inactive”. The same measure, in the same setting: for `CCCCCCN` the value was “inactive”.

Turning to `CC1(CO)CN(c2ccccc2)NC1=O` (stereo not given), the result was inactive. On the same count and under the same terms, in the case of `CC(S)C(=O)NCC(=O)O` (stereo not given) it was “inactive”. For `CC[C@H](C)C(=O)O[C@H]1C[C@H](O)C=C2C=C[C@H](C)[C@H](CC[C@@H](O)C[C@@H](O)CC(=O)O)[C@H]21`, the call was inactive.

As for `CCO[Si](CCCS)(OCC)OCC`, the call was inactive.

As to `COC(=O)CCCCCCCC(=O)OC`, the compound was classed as inactive. On the same count and under the same terms, for `COP(=O)(OC)OC(c1ccc(Cl)cc1)P(=O)(OC)OC` (stereo not given) the value was “inactive”. In the case of `Nc1ncnc(Nc2ccccc2)n1`, the outcome was inactive.

As for `Nc1cccc(O)c1`, the outcome was inactive. Same read-out and setting: for `CC(=O)OC(C)OC(=O)C(C)c1ccc(-c2ccccc2)c(F)c1` (stereo not given) the value was “inactive”. On the same count and under the same terms, in the case of `O=C(c1ccc(O)cc1)c1ccc(O)c(O)c1O` it was “inactive”; in that of `COCCc1ccc(OCC2CO2)cc1` (stereo not given), “inactive”; in that of `O=C1c2ccccc2C(=O)C1c1ccccc1`, “inactive”.

As for `CC(COC(C)(C)C)OCCCO` (stereo not given), the compound was classed as inactive.

Regarding `CCOc1cc([N+](=O)[O-])c(OCC)cc1N1CCOCC1`, the outcome was inactive. As for `CCC(C)(CCC(C)C)C(=O)O` (stereo not given), the call was inactive. For `CCOC(=O)c1ccc(OC(=O)CCCCCN=C(N)N)cc1`, the result was inactive. For `N[C@@H](CCC(=O)N[C@@H](CS)C(=O)NCC(=O)O)C(=O)O`, the activity, negative = inhibition was 29.9% [at 19 µM]. For the compound `O=C(NCCN1CCOCC1)c1ccc(Cl)cc1`, the compound was called inactive. Take `CC(=O)/C=C/C1C(C)=CCC(C)C1(C)C` (stereo not given): the result was inactive. With `CCOC(=O)CC(=O)c1ccccc1`, the compound was classed as inactive. On to `CC(C)CC(C)CC(C)CC(C)COC(=O)c1ccccc1C(=O)OCC(C)CC(C)CC(C)CC(C)C` (stereo not given), for which the outcome was inactive.

In the case of `NS(=O)(=O)c1cc2c(cc1Cl)CN(C1CCCCC1)C2=O`, the call was inactive. As for `O=C(O)Cc1ccc(Cl)cc1Cl`, the compound was called inactive.

For `NNc1nnc(NN)c2ccccc12`, the result was inactive. As to `CCCCNc1ccc(C(=O)OCCN(C)C)cc1`, the result was inactive. On to `CCCCCCOc1ccccc1C(N)=O`, for which the compound was classed as inactive. As for `BrCc1cccc(Oc2ccccc2)c1`, the outcome was inactive.

On to `CCOC(=O)/C=C/c1ccccc1`, for which the compound was classed as inactive. The same measure, in the same setting: in the case of `CC(C)C(=O)OCc1cccc(OC(=O)[C@@H]2N3C(=O)[C@@H](NC(=O)Cc4ccccc4)[C@H]3SC2(C)C)c1` it was “inactive”; in that of `CC(CN)CC(C)(C)CCN` (stereo not given), “inactive”.
